# Source: PubChem BioAssay (NCATS)
# Where “and” joins values, the source holds several entries; their conditions need not be identical. Equal values may be shown once. Records with an inconclusive call do not appear. Entries that show only a call come without a potency. More than one record can exist for a structure, and the calls need not agree. Calls of active or inactive are those of the source. Unless noted, calls come from the whole dose curve; as a rule, active = well fitted curve in either direction with a large enough effect (not every such curve was filed as active); inconclusive = small, poorly fitted or top-dose-only effect, or another doubt; inactive = flat fitted curve, though single readings scatter.
# What was measured:
# [1] = Stat Signaling Pathway (AID 446);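 note: ME-180 cervical cancer cells given 40 pM IL-6 alongside compound; SIE-controlled beta-lactamase reporter measured as 460/530 nm FRET emission ratio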
# How it was run: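 Compound effects on IL-6-induced STAT reporter activity were measured in ME-180 cells. After overnight culture, cells were co-treated with 40 pM IL-6 for 5 hrs before beta-lactamase substrate loading at room temperature.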
# [2] = molecular target: Mitogen-activated protein kinase 10 (Mus musculus) (UniProt Q61831); assay: JNK3 AlphaScreen Assay (AID 530);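 note: kinase came from lysate of stimulated human HepG2 cells; signal reports phosphorylation of biotinylated GST-cJun 1-79 at Ser73 with 10 µM ATP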
# How it was run: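 Activity was read by AlphaScreen after JNK3-containing HepG2 lysate (cytokine pre-activated) phosphorylated biotinylated GST-cJun with 10 uM ATP at room temperature. Phospho-Ser73 cJun antibody with Protein-A acceptor beads provided detection.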
# [3] = AP1 Signaling Pathway (AID 357)
# How it was run: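 ME-180 cells with beta-lactamase reporter under AP-1 response element, stimulated with EC50 EGF; compounds tested in titration series, 5 h at 37 °C. CCF4 substrate added 2.5 h at room temperature; 460/530 nm emission ratio gave %activity and AC50.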
# [4] = NFAT Signaling Pathway (AID 444); settings: Jurkat NFAT-bla M1, carbachol, beta-lactamase ratio, 5 h; at 38 µM (top of the series);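 note: carbachol stimulus at about its EC50 of 1 µM final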
# How it was run: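 Jurkat cells with NFAT-driven β-lactamase reporter and co-expressed M1 receptor, stimulated with carbachol (final 1 uM, ~EC50), compound titration, 5 h at 37 °C. CCF4 loaded 1 h at RT; 460/530 nm ratio gave %activity and AC50.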
# [5] = molecular target: Glucocorticoid receptor (Homo sapiens) (UniProt P04150); assay: GR-GFP Redistribution (AID 450;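 active = compounds whose dose series gives a full or clear partial fitted curve of increased nuclear translocation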; note: potency is the fitted concentration of half-maximal effect); settings: U2OS GR-GFP nuclear translocation, laser cytometry, 2 h
# Sequence of Glucocorticoid receptor (Homo sapiens) (P04150 whole entry, looked up): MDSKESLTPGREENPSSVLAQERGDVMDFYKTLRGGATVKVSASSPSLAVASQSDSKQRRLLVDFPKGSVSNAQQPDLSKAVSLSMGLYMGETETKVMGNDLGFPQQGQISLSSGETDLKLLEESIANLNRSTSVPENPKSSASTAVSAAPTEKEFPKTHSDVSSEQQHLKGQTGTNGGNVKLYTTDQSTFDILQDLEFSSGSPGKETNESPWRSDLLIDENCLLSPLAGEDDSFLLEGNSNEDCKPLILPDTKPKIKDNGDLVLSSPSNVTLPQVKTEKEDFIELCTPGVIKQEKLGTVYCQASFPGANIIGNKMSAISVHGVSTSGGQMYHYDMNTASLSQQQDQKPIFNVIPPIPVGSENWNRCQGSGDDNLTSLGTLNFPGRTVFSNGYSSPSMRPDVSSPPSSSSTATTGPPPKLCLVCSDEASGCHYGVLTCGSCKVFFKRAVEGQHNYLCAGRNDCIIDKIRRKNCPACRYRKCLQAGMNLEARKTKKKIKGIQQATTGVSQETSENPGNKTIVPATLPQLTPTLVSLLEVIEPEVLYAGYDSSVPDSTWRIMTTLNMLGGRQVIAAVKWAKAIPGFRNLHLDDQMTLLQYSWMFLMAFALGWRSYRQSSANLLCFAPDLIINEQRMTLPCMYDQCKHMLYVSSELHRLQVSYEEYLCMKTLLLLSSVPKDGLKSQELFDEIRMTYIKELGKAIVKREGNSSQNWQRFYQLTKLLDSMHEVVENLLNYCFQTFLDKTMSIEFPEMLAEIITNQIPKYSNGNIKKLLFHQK
SMILES,outcome [1],outcome [2],outcome [3],"activity change, negative = inhibition [4]",Potency [5]
COc1cc2nc(N3CCN(C(=O)c4ccco4)CC3)nc(N)c2cc1OC,inactive,inactive,,,
CCCNCC(O)COc1ccccc1C(=O)CCc1ccccc1 (centres undefined),inactive,,inactive,,
CN1CCN(C2=Nc3cc(Cl)ccc3Nc3ccccc32)CC1,inactive,inactive,inactive,-49.7% (active),> 46 µM (inactive) and > 20.6 µM (inactive) and 2.68 µM (active)
